# Sampled rows, rich in hits. Any-hit rate of the full collection: about 3.7%.
# Wnt bcat act: Wnt/beta-catenin pathway activation. Wnt/beta-catenin reporter cell assay, activator, plate reader. activation, % at 9.35 µM. 1.2% of 300,000 active. AID 743398; in the data active means activation above about 30%, passing the limit was not always enough; inconclusive means no clear call, values can overlap the other calls;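 further: 0% = neutral control wells and 100% = positive control wells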
# esBAF inh: blocks esBAF chromatin remodeling in mouse ES cells; Bmi1-luciferase knock-in reporter, 24 h; 100% = twice the neutral-well signal; reporter increase, % at 12.5 µM; 2% of 350,000 active; in the data active means activation above about 40%; inconclusive means no clear call, values can overlap the other calls;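 further: 0% = median of the plate's neutral control wells and 100% = double that signal; a rise in the Bmi1 reporter signal indicates esBAF inhibition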
# MLL AF4-AF9 inh: blocks AF4 peptide binding to human AF9; P42568; AlphaScreen, biotin-AF4 peptide binding to FLAG-AF9; inhibition, % at 10 µM; 0.47% of 350,000 active; AID 651704;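 active means every replicate reaching a set inhibition limit, whatever the replicate mean, cut at about 25% in these data; inconclusive means mean inhibition reaches that limit but some replicates miss it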;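 further: 0% = plate neutral control median and 100% = total signal loss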
# Target sequence (P42568 whole entry, looked up): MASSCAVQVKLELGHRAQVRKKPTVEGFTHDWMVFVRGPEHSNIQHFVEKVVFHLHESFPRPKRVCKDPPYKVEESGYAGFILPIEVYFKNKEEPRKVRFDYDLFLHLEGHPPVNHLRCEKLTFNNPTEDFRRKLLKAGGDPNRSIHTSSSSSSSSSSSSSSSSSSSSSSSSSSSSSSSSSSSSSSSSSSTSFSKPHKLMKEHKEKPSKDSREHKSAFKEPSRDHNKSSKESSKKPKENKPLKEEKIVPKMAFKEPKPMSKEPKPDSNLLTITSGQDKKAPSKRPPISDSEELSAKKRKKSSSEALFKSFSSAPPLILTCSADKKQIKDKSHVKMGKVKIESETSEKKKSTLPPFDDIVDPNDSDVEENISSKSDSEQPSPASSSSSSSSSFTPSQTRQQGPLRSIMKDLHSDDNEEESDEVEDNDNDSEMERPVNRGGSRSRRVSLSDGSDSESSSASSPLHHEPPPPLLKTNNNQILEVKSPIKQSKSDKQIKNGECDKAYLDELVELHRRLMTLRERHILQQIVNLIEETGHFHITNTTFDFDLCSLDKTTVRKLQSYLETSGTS
# rRNA inh HTS: inhibitors of bacterial rRNA selective over humanized ribosomes; E. coli WT GFP vs humanized-ribosome RFP mutants, fluorescence, 24 h; stronger effect = lower value; DMSO median 0, no signal -100; GFP signal change (wild-type ribosome), % (concentration not given with the values); 1.6% of 350,000 active; AID 720706;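 active means significant combined selectivity score with lowered wild-type GFP, culture density cut under 30%, mutant RFP and density less affected; inactive means any of these conditions unmet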
# MITF act: activators of MITF-driven TRPM1 promoter activity in SK-MEL-5 cells; SK-MEL-5 TRPM1-promoter luciferase, 24 h; % of positive control, neutral wells = 0; activation, % at 12.5 µM; 0.75% of 300,000 active; AID 588334;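 active means mean activation of at least 80% with every replicate also reaching 80%; inconclusive means mean reaches 80% but some replicate falls short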;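 further: 0% = neutral control wells and 100% = parthenolide positive control wells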
# * marks the source's active call; other numbers are inactive results; u = inconclusive; x = no result shown.
SMILES,Wnt bcat act,esBAF inh,MLL AF4-AF9 inh,rRNA inh HTS,MITF act
COc1cccc(C(=O)N2C[C@@H]3[C@H](c4ccccc42)[C@@H](CO)N3C(=O)c2cccc(F)c2)c1,x,-2.8,0.1,-3.8,x
C[C@H]1CN([C@@H](C)CO)C(=O)c2cc(C#Cc3ccc(F)cc3)cnc2O[C@H]1CN(C)C,x,3.5,7.4,5.5,x
Cc1ccccc1CC(=O)Nc1ccc2c(c1)CCC2,4.1,19.4,0.2,13.2,18.7
CCN(CC)S(=O)(=O)N1CCC(C(=O)NCc2ccc(C)cc2)CC1,1.8,1.9,x,x,-6.0
CC1(C)CC(=O)C=C(Nc2ccccc2NC(=O)c2cnccn2)C1,x,-4.7,x,x,-4.1
CSc1ccccc1C(=O)N1CCc2ccc(NC(=O)c3ccccn3)cc2C1,-0.1,45.7*,1.6,-20.6,x
CC(C)CCNC(=O)c1cccc(S(=O)(=O)N2CCc3ccccc32)c1,0.0,-7.2,x,x,-7.3
CCOC(=O)c1cccc(NC(=O)COc2ccc([N+](=O)[O-])cc2)c1,7.9,-4.7,x,x,-2.6
C[C@H](O)C#Cc1ccc2c(c1)O[C@@H](CN(C)C)[C@@H](C)CN([C@@H](C)CO)S2(=O)=O,x,-2.8,-2.7,-0.9,x
C[C@H]1CN([C@@H](C)CO)C(=O)c2cc(NC(=O)NC3CCCCC3)ccc2O[C@H]1CN(C)Cc1ccccc1,x,1.7,32.6*,0.8,x
O=C(O)c1ccccc1-c1ccc([N+](=O)[O-])cc1Cl,-2.8,x,2.1,-12.1,x
COc1ccc(S(=O)(=O)N(C)C[C@@H]2Oc3ncc(C#CC4(O)CCCC4)cc3C(=O)N([C@H](C)CO)C[C@@H]2C)cc1,x,5.2,-0.5,1.4,x
Cc1ccc(C(=O)Nc2cccc(-c3cn4ccccc4n3)c2)cc1,-1.9,x,-3.8,-29.1*,20.2
FC(F)(F)c1cnc(NNC(=S)Nc2ccccc2Cl)c(Cl)c1,-1.9,x,x,x,-10.7
Cc1nn(-c2ccccc2)c(N)c1-c1ccccc1,u,66.9*,-0.8,-9.6,114.3*
CCOc1ccc(N(CC(=O)NCCc2ccc(Cl)cc2)S(=O)(=O)c2c(C)[nH]c(=O)[nH]c2=O)cc1,-2.2,-5.7,-0.2,11.7,-9.1
CC(C)(C)c1ccc(CN2C3=NCCCN3c3ccccc32)cc1,-6.7,-23.3,x,x,-45.8
CC(C(=O)NC(C)(C)C)n1c(-c2ccc3c(c2)OCO3)nc2ccccc21 (stereo not drawn),3.0,x,x,x,x
O=C(Nc1ccccc1)c1cc2ccccc2s1,12.7,45.3*,1.3,10.6,47.6
O=C(CNC(=O)C(c1ccccc1)c1ccccc1)N/N=C/c1ccc(O)c([N+](=O)[O-])c1,3.9,-6.0,11.3,-19.8*,-3.2
CN(C)C(=O)c1ccc(-c2ccc([C@@H]3[C@H]4CN(S(C)(=O)=O)CCCCN4[C@H]3CO)cc2)cc1,x,x,-7.6,-1.7,x
CC(=O)N1CCc2cc(S(=O)(=O)CCC(=O)Nc3ccc4c(c3)OCCO4)ccc21,-1.9,4.8,x,x,0.9
O=C(NNc1nc2cc3c(cc2s1)OCO3)c1cccc(F)c1,6.0,47.2*,0.1,-49.1,56.4
CN(C)CCCN=Cc1c(O)n(Cc2ccccc2)c(=O)c2ccccc12,x,-8.4,x,x,8.2
Cc1ccc(SCc2cn3c(C)cc(C)nc3n2)cc1,6.9,x,-1.3,-7.4,x
SMILES,Wnt bcat act,esBAF inh,MLL AF4-AF9 inh,rRNA inh HTS,MITF act
CCCN1CCC(=O)N([C@H](CN=[N+]=[N-])Cc2ccccc2)CC1,1.3,x,42.8*,12.9,-4.8
O=C(c1ccco1)c1nnn(Cc2ccccc2)c1-c1ccccc1,-0.6,-4.1,0.6,-35.8*,-3.6
COc1ccc(O)c(-c2cc(-c3cccc(Br)c3)n[nH]2)c1,15.1,62.0*,x,x,55.7
CCn1c(CCl)nc2cc(S(=O)(=O)N3CCOCC3)ccc21,-6.4,-0.3,-8.1,10.0,x
COc1ccc2c3c(n(C)c2c1)[C@@H](CO)NCC31CN(CC2CCOCC2)C1,x,x,31.8*,4.4,x
CC1(C(=O)NS(=O)(=O)c2cccc(F)c2)CCN1C(=O)C1(c2ccc(Cl)cc2)CCC1 (stereo not drawn),-1.5,-1.5,8.3,-16.4*,x
COCCOC(=O)/C(=C/c1ccc(OC(=O)c2ccccc2)cc1)C(C)=O,x,0.2,x,x,4.5
O=C(c1ccc(Cn2c(=S)[nH]c3ccc(N4CCOCC4)cc3c2=O)cc1)N1CCN(c2ccc(F)cc2)CC1,21.2,x,0.8,2.5,39.3
O=C(COC(=O)c1ccccc1)NCCC1=CCCCC1,-0.7,x,-0.6,-27.5*,5.8
O=[N+]([O-])c1ccc(C=NN2CCOCC2)s1,-3.5,4.6,9.1,x,x
CCNS(=O)(=O)c1ccc2nc(NC(=O)/C=C/c3cc(OC)c(OC)c(OC)c3)sc2c1,49.9*,x,-1.1,-13.8,2.1
FC(F)Oc1ccc(-n2cc(-c3ccc(Cl)cc3)[n+]3c2CCCCC3)cc1,-1.3,x,6.0,-47.1*,x
COc1cc(OC)c(N(C)S(=O)(=O)c2cccc(C(=O)NC3=NCCS3)c2)cc1Cl,-3.6,x,-0.4,-23.4*,2.6
O=C(NC1CCCCC1)c1ccc([N+](=O)[O-])o1,x,18.1,x,x,-43.2
Cc1ccccc1-n1c(O)c(/C=N/N2CCCCC2c2cccnc2)c(=O)[nH]c1=O (stereo not drawn),2.2,x,1.2,17.2,-2.9
O=C(Nc1ccccc1)Nc1ccccc1,0.4,49.0*,-1.5,4.2,59.8
Cc1ccc(NC(=O)NCC2CC2(Cl)Cl)cc1 (stereo not drawn),15.0,49.9*,-1.8,0.0,53.5
O=c1[nH]c(=O)n([C@H]2C[C@H](O)[C@@H](CO)O2)cc1Br,46.5*,12.6,x,-1.2,-21.4
Cc1nc(NCC2CCCO2)c2nnn(Cc3ccccc3)c2n1 (stereo not drawn),-0.5,0.1,0.3,-17.5*,-9.2
Cc1ccccc1NC(=O)c1ccccc1NC(=O)Cc1cccc2ccccc12,-6.5,x,1.4,-7.6,-9.2
COc1cc(/C=N/NC(=O)c2cccc3ccccc23)ccc1OCC(N)=O,0.0,x,-1.7,13.4,1.9
CC(C)n1cnc2c(Nc3cccc(F)c3)nc(NCCO)nc21,17.4,17.1,-5.5,-1.3,1.7
CCC(=O)N(C)C[C@@H]1Oc2ncc(-c3cccc(OC)c3)cc2C(=O)N([C@@H](C)CO)C[C@H]1C,x,-1.4,-2.8,-0.3,x
c1ccc(-c2onc3cc4c(cc23)OCCO4)cc1,x,68.4*,x,x,106.4*
COc1ccc(/C=C(/NC(=O)c2ccccc2)C(=O)NCc2ccco2)cc1,0.9,-9.8,-1.4,1.9,-8.4
SMILES,Wnt bcat act,esBAF inh,MLL AF4-AF9 inh,rRNA inh HTS,MITF act
COc1ccc(Cc2c(C(C)(C)C)nc3ccc(Br)cn23)c(C)c1,-1.1,-1.1,-3.4,x,x
CCOC(=O)c1sc(-c2ccc(Br)cc2)cc1N,u,33.9,-24.9,-33.8*,114.2*
CC1CCc2sc(C(=O)NCC3CCCO3)cc2C1 (stereo not drawn),39.6*,20.0,-20.2,-8.9,101.1*
COc1ccc(C2CC(=O)c3c(O)cc(O)cc3O2)cc1O (stereo not drawn),16.7,52.0*,1.0,-18.2,56.7
CCC(=O)Nc1ccc(Cl)c(NC(=O)c2ccccc2OC)c1,5.0,x,-1.2,-2.8,-2.6
COc1ccccc1N1CCN(Cc2cn[nH]c2-c2ccc(F)cc2)CC1,-1.1,-4.1,53.1*,5.9,-0.3
O=S(=O)(Nc1cccc(-c2ccc(N3CCCCCC3)nn2)c1)c1cccc(F)c1,28.8,65.8*,-0.9,-7.8,98.5*
COc1ccc(/C=C2\NC(=S)N(CC3CCCO3)C2=O)c(OC)c1 (stereo not drawn),18.1,47.9*,x,x,52.1
Cc1ccccc1-c1nnc(-c2cccs2)o1,2.5,42.1*,0.2,-11.3,48.7

# Screens: PubChem BioAssay, Broad Institute
